Experimental data: ChEMBL document CHEMBL3988442, “University of Dundee, Small-Polar-MMV Screening Library” (2021)
Among all 38,000 compounds or so, about 1,200 (3.2%) showed an effect of 50% or more. The median lay at about -58%. The list comes from a sample in which strong results are over-represented; it also holds similar structures and randomly drawn compounds.

These compounds were tested on Plasmodium falciparum (assay: Calibr Malaria Delayed Death Assay SOP). Conditions: concentration 4.99e-06 (unit not given; other assays of the set use mol/L).
Type: functional, organism-based
Parameters: scale not given: in the data most compounds retested in dose-response had high values
In the case of `CCC(OC)C(=O)NCc1cc2n(n1)CCCN(C1CCCCC1)C2` (stereo not drawn), the “Percent Effect” value is reported as -16.19%.
In the case of `CCOc1ccc2nc(CN3CCC(CN)C3)ccc2c1` (stereo not drawn), the “Percent Effect” value is reported as 85.08%.
For `O=S(=O)(CCNCc1cccc2c1OCCO2)N1CCOCC1`, the “Percent Effect” value was 10.69%.
`CCc1nnc2n1CCN(Cc1nc3c(F)cccc3[nH]1)C2` was tested, and the “Percent Effect” value was -34.12%.
With `CCc1ncc2c(n1)CN(Cc1nc(-c3cccs3)no1)CC2` the “Percent Effect” value was -24.12%.
With `CC(C)Nc1nc(N2CCCC2)nc2c1CN(c1ncc(F)cn1)CC2` the “Percent Effect” value was 23.23%.
`CCOC(=O)NC1CCCN(Cc2ccc(-n3cncn3)c(C)c2)C1` (stereo not drawn) was tested, and the “Percent Effect” value was -7.286%.
For `Cc1cc(NC(=O)C2CN(Cc3ccccc3)CCO2)ccn1` (stereo not drawn), the “Percent Effect” value was -48%.
For `Cc1nc(CN2CCc3cnc(C(C)C)nc3C2)oc1C`, the “Percent Effect” value was -83.71%.
In the case of `CC1c2ncc(COCC3CC3)n2CCN1C(=O)c1ccnnc1` (stereo not drawn), the “Percent Effect” value is reported as 2.24%.
In the case of `COc1ccc(C(O)CN2CC(n3cc(C)cn3)C2)cc1` (stereo not drawn), the “Percent Effect” value is reported as 19.27%.
With `CCc1cc(N2CCC(Nc3ccc(Cl)cn3)CC2)ncn1` the “Percent Effect” value was -58.54%.
`CC(C)CN1CCCC2(CCN(c3ccc(C#N)cn3)C2)C1.O=C(O)C(F)(F)F` (stereo not drawn) was tested, and the “Percent Effect” value was 4.981%.
In the case of `Cc1ccc(CN2Cc3nccn3CC(CN(C)C)C2)s1.O=C(O)C(F)(F)F.O=C(O)C(F)(F)F` (stereo not drawn), the “Percent Effect” value is reported as -55.03%.
`Cc1cc2nc(-c3ccccc3)cc(NCC3CCCOC3)n2n1` (stereo not drawn) was tested, and the “Percent Effect” value was 20.07%.
For `O=C(CN1CCCC(c2ccn[nH]2)C1)Nc1nc2c(s1)CCCC2` (stereo not drawn), the “Percent Effect” value was 85.91%.
`CCCn1nc2c(cc1=O)CN(Cc1nc(CCOC)no1)CC2` was tested, and the “Percent Effect” value was 60.93%.
In the case of `O=c1cc(N2CCCCC2)cnn1CC(O)C(F)(F)F` (stereo not drawn), the “Percent Effect” value is reported as -156.3%.
In the case of `Cc1nc(CN2CCC23CCN(Cc2ccco2)CC3)cs1`, the “Percent Effect” value is reported as -38.18%.
`Cc1ccccc1CN1CCC2(CCCN2C(=O)C(C)C)CC1` was tested, and the “Percent Effect” value was -62.94%.
In the case of `C[C@]1(O)CN(Cc2ncc[nH]2)CC[C@@H]1Oc1cccc(F)c1`, the “Percent Effect” value is reported as -12.82%.
For `CN(CCC(N)=O)Cc1cc(Br)cs1`, the “Percent Effect” value was -77.34%.
`CSCc1cc(F)ccc1CNC(=O)N1CCC[C@@H]1CO` was tested, and the “Percent Effect” value was -21.18%.
`Cc1cc(CN(C)C2CCCN(c3cccnn3)C2)no1` (stereo not drawn) was tested, and the “Percent Effect” value was -12.48%.
For `Cc1csc(CN2CC[C@H]3O[C@H](C(=O)Nc4cccnc4)CC[C@H]32)n1.O=C(O)C(F)(F)F.O=C(O)C(F)(F)F`, the “Percent Effect” value was -21.13%.
In the case of `COc1ncccc1CNCc1c(C(C)C)nn(C)c1N(C)C`, the “Percent Effect” value is reported as 6.61%.
`CCc1ncc(C(=O)N(C)CCc2nc3cc(OC)ccc3[nH]2)cn1` was tested, and the “Percent Effect” value was -128%.
`CN(Cc1ccco1)[C@@H]1CN(Cc2cccnc2)C[C@@H]2CCCO[C@@H]21.O=C(O)C(F)(F)F.O=C(O)C(F)(F)F.O=C(O)C(F)(F)F` was tested, and the “Percent Effect” value was 27.09%.
For `O=S1(=O)c2cccnc2OC(COc2ccccc2)CN1CC1CC1` (stereo not drawn), the “Percent Effect” value was -105.2%.
For `CC(C)(C(=O)NCCCC(N)=O)c1cccc(Br)c1`, the “Percent Effect” value was -41.82%.
In the case of `COc1ccc2c(c1)C(NCCc1ccccn1)CCCO2` (stereo not drawn), the “Percent Effect” value is reported as 57.17%.
`O=C(CCn1cccc1)N1CCc2[nH]nc(COc3ccccc3)c2C1` was tested, and the “Percent Effect” value was -21.18%.
`O=C(CC1CCc2ccccc21)N1CCC(O)(Cn2ccnc2)CC1` (stereo not drawn) was tested, and the “Percent Effect” value was -24.52%.
For `CC1CCN(CCCNS(=O)(=O)c2cc(F)cc(F)c2)CC1.Cl`, the “Percent Effect” value was 61.9%.
For `COc1c(C)cnc(CSc2nnc(NC3CC3)s2)c1C`, the “Percent Effect” value was -80.23%.
For `COc1ccc(CCC(C)Nc2cccc(SC)c2)cc1` (stereo not drawn), the “Percent Effect” value was -91.4%.
For `O=C(O)C(F)(F)F.O=C(O)C(F)(F)F.OCCN1CC2(CCN(c3ccccc3)C2)C1`, the “Percent Effect” value was 61.64%.
In the case of `COc1ccc2nnc(CCC(=O)Nc3nc4c(s3)CCCCC4)n2n1`, the “Percent Effect” value is reported as -7.858%.
With `Cc1cnc(N2C[C@H]3CCCC(N(C)Cc4ccccn4)[C@H]3C2)nc1.O=C(O)C(F)(F)F` (stereo partly drawn) the “Percent Effect” value was -10.03%.
For `CN(C)[C@@H]1CCN(C(=O)c2ccccn2)[C@H]1Cc1ccncc1`, the “Percent Effect” value was -71%.
For `COCCN(CC1CCCN(C2Cc3ccccc3C2)C1)C(=O)CO` (stereo not drawn), the “Percent Effect” value was 58.68%.
With `Cc1ccc(F)cc1CC(=O)N1CC[C@@]2(O)CCNC[C@H]2C1` the “Percent Effect” value was -30.21%.
With `CCS(=O)(=O)CCNC(=O)NC(C)c1cc(C)sc1C` (stereo not drawn) the “Percent Effect” value was -122.2%.
With `CCN(Cc1ccco1)C(=O)C1=NN(c2ccccc2)C(=O)CN1` the “Percent Effect” value was 59.42%.
In the case of `COc1cccc([C@@H]2CCN(Cc3cccc(C)n3)C[C@H]2O)c1`, the “Percent Effect” value is reported as -31.33%.
With `c1cnc(NCc2noc3c2CN(c2cnccn2)CC3)nc1` the “Percent Effect” value was -103.6%.
In the case of `Clc1ccc(C2(NCc3noc(C4CC4)n3)CCCC2)cc1`, the “Percent Effect” value is reported as 66.68%.
In the case of `CC(=O)c1ccc(Nc2nc(N)nc3c2nc(C)n3C)cc1`, the “Percent Effect” value is reported as -204.1%.
In the case of `COc1ccc(CNCC2CN(C3CC3)CCO2)cc1F` (stereo not drawn), the “Percent Effect” value is reported as -41.72%.
For `Cc1cnc(N2CC[C@@H]3OC(COCC(=O)N(C)C)CC[C@@H]32)nc1.O=C(O)C(F)(F)F` (stereo partly drawn), the “Percent Effect” value was -36.79%.
With `Cc1cnn(CC(C)NCc2nc(-c3cccs3)no2)c1` (stereo not drawn) the “Percent Effect” value was -78.64%.
In the case of `Cc1cc(C)nc(N2CCC(c3cncc(-n4ccnc4)n3)CC2)n1`, the “Percent Effect” value is reported as -62.28%.
With `Oc1ccc(Cl)cc1CNCc1ccccc1Cl` the “Percent Effect” value was 75.8%.
For `CCC(CC)C(=O)NCCC(=O)N1CCN(c2ccccn2)CC1`, the “Percent Effect” value was -127.9%.
With `c1cc(N2CCC3(COCc4cnc(NCC5CC5)nc43)C2)ncn1` (stereo not drawn) the “Percent Effect” value was -14.49%.
For `CN1CCN(c2ccccc2NC(=O)NCCc2ccccc2)CC1`, the “Percent Effect” value was 83.6%.
For `CCN1CCc2[nH]cnc2C12CCN(C(=O)CCc1cccs1)CC2`, the “Percent Effect” value was -14.54%.
`CC(C)CCn1cc(C(=O)NC2CCS(=O)(=O)C2)c2ccccc2c1=O` (stereo not drawn) was tested, and the “Percent Effect” value was -89.43%.
`COc1ccc(OCC2CCCN(Cc3ccncc3)C2)cc1` (stereo not drawn) was tested, and the “Percent Effect” value was 2.701%.
`Fc1cccc(CN2CCN(Cc3cscn3)CC2)c1` was tested, and the “Percent Effect” value was -54.95%.
With `CC(NCc1cnc(N2CCOCC2)nc1)c1ccc(Cl)s1.Cl` (stereo not drawn) the “Percent Effect” value was -27.68%.
In the case of `Cc1noc(C)c1C(=O)N1CCC2(CC(N(C)c3ccncn3)C2)C1` (stereo not drawn), the “Percent Effect” value is reported as -76.24%.
In the case of `Fc1cnc(N2CCCC3(CN(Cc4ccccc4)CCO3)C2)nc1.O=C(O)C(F)(F)F` (stereo not drawn), the “Percent Effect” value is reported as -95.68%.
`COc1ccc(C(C)=O)cc1CN1CCn2cccc2C1C` (stereo not drawn) was tested, and the “Percent Effect” value was -51.16%.
For `CCC1CN(C(=O)c2ccc(O)c(C)c2)CCN1C(C)C` (stereo not drawn), the “Percent Effect” value was -125.9%.
With `Cn1c2ccc(F)cc2c2ncn(CCN3CCOCC3)c(=O)c21` the “Percent Effect” value was -139.8%.
For `CNC(=O)COc1ccc(-c2ccccc2)nc1`, the “Percent Effect” value was -42.95%.
In the case of `COc1ncccc1CN1C[C@@H]2OCCN(CCN(C)C)[C@@H]2C1.O=C(O)C(F)(F)F.O=C(O)C(F)(F)F.O=C(O)C(F)(F)F`, the “Percent Effect” value is reported as -6.564%.
For `CS(=O)(=O)NCC1CCCCN1Cc1cccc(C#N)c1` (stereo not drawn), the “Percent Effect” value was -99.98%.
For `CC(C)c1ncc(C(=O)N2CCOCC2CC(=O)c2ccco2)s1` (stereo not drawn), the “Percent Effect” value was -45.87%.
For `Cc1ccccc1CN1C[C@@H](CN(C)CCO)[C@@H](CO)C1`, the “Percent Effect” value was 6.489%.
With `CCOC[C@@]12CCC[C@@H]1CN(C(=O)c1ccc(OC)cc1)C2` the “Percent Effect” value was -67.65%.
For `c1cc(CN2CCCC2)ccc1CNc1cncc2nnnn12`, the “Percent Effect” value was -34.44%.
